Results reported in PubChem BioAssay (NCI).
This is part of a sample that, as a whole, favours compounds with a hit. Of some 83,000 tested, about 20% had one in any assay.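 Cell lines were cultured in 96-well plates, exposed to a single compound concentration, and assessed for percent growth 48 hours later.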 The source made the active and inactive calls. The calls were made as follows: active = growth percent below 10; inactive = the rest.

Key:
Assay in all cases: NCI-60 one-dose screen, 48 h (100 = growth as untreated, 0 = no growth, -100 = all killed)
Details in all cases: 10 µM unless noted
NCI-H23 lung = system: NCI-H23 lung
NCI-H226 lung = system: NCI-H226 lung
NCI-H322M lung = system: NCI-H322M lung
HOP-62 NSCLC = system: HOP-62 NSCLC
NCI-H460 lung = system: NCI-H460 lung
HOP-92 NSCLC = system: HOP-92 NSCLC
A549/ATCC NSCLC = system: A549/ATCC NSCLC
786-0 renal = system: 786-0 renal
COLO 205 colon = system: COLO 205 colon

Measured: growth

CSc1nc2nc3c(nc2c(=O)n1C)C(=O)c1ccccc1C3=O
active: NCI-H23 lung -26.4% | NCI-H226 lung -55.6% | NCI-H322M lung -89.8% | HOP-62 NSCLC -97.9% | NCI-H460 lung -62% | HOP-92 NSCLC -40% | A549/ATCC NSCLC -67.3% | 786-0 renal -50.5% | COLO 205 colon -86.2%

O=C1NCCc2c1noc2-c1ccccc1
inactive: NCI-H23 lung 99.5% | NCI-H226 lung 104% | NCI-H322M lung 101% | HOP-62 NSCLC 94.9% | NCI-H460 lung 107% | HOP-92 NSCLC 104% | A549/ATCC NSCLC 79.7% | 786-0 renal 96.5% | COLO 205 colon 103%

CC(=O)OC1Oc2cc(C)c(C)cc2-c2oc(=O)c(-c3ccccc3)cc21 (configuration not stated)
inactive: NCI-H23 lung 46.3% | NCI-H322M lung 33.5% | HOP-62 NSCLC 48% | A549/ATCC NSCLC 24.8% | 786-0 renal 33.5%
active: NCI-H226 lung -6.38% | NCI-H460 lung 4.89% | HOP-92 NSCLC -41.5% | COLO 205 colon 0.826%

O=C1C=CC(=O)N1c1ccccc1N1C(=O)C=CC1=O
inactive: NCI-H23 lung 115% | NCI-H226 lung 101% | NCI-H322M lung 122% | HOP-62 NSCLC 94.5% | NCI-H460 lung 111% | HOP-92 NSCLC 82.8% | A549/ATCC NSCLC 121% | 786-0 renal 110% | COLO 205 colon 57.7%

O=C(O)c1ccc2cccnc2c1O
inactive: NCI-H322M lung 12.4% | HOP-62 NSCLC 13.6% | A549/ATCC NSCLC 10.4%
active: NCI-H23 lung 8.65% | NCI-H226 lung 6.97% | NCI-H460 lung 6.87% | HOP-92 NSCLC -29.3% | 786-0 renal 7.02% | COLO 205 colon -70.9%

N#Cc1c(-c2ccccc2)cc(-c2ccccc2)n(CCCC(=O)O)c1=O
inactive: NCI-H23 lung 91.3% | NCI-H226 lung 101% | NCI-H322M lung 95.3% | HOP-62 NSCLC 85.1% | NCI-H460 lung 103% | HOP-92 NSCLC 119% | A549/ATCC NSCLC 92% | 786-0 renal 99.6% | COLO 205 colon 109%

Cn1cc(NC(=O)Nc2cc(C(=O)O)n(C)c2)cc1C(=O)O
inactive: NCI-H23 lung 109% | NCI-H226 lung 82.1% | NCI-H322M lung 100% | HOP-62 NSCLC 94.3% | NCI-H460 lung 120% | HOP-92 NSCLC 119% | A549/ATCC NSCLC 102% | 786-0 renal 109% | COLO 205 colon 113%

O=c1oc2c(cc1-c1ccc([N+](=O)[O-])cc1)C(O)Oc1ccccc1-2 (configuration not stated)
inactive: NCI-H23 lung 89.3% | NCI-H226 lung 101% | NCI-H322M lung 107% | HOP-62 NSCLC 98.1% | NCI-H460 lung 97.2% | A549/ATCC NSCLC 78.7% | 786-0 renal 98% | COLO 205 colon 93.5%
active: HOP-92 NSCLC -13.6%

C=C1CCC2C3(C)COC(c4ccccc4)OC3CCC2(C)C1C/C=C1/C(=O)OCC1OC(C)=O (configuration not stated)
inactive: NCI-H23 lung 101% | NCI-H226 lung 59.6% | NCI-H322M lung 97% | HOP-62 NSCLC 96.1% | NCI-H460 lung 103% | HOP-92 NSCLC 100% | A549/ATCC NSCLC 83.9% | 786-0 renal 95.3% | COLO 205 colon 103%

CCOC(=O)Nc1ccc2c3c(cccc13)-c1ccccc1-2
inactive: NCI-H23 lung 42.8% | NCI-H226 lung 63.1% | NCI-H322M lung 50.6% | HOP-62 NSCLC 45.1% | NCI-H460 lung 19.2% | HOP-92 NSCLC 81.6% | A549/ATCC NSCLC 47% | 786-0 renal 44.1% | COLO 205 colon 24.3%

COc1cnc2c(c1)C(=O)c1c-2n(CCCNC(C)C)c(=O)c2cc(F)ccc12
active: NCI-H23 lung -39.9% | NCI-H226 lung -52.6% | NCI-H322M lung -13.1% | HOP-62 NSCLC -35.8% | NCI-H460 lung -32% | HOP-92 NSCLC -8.3% | A549/ATCC NSCLC -68.6% | 786-0 renal -73% | COLO 205 colon -19.7%

c1ccc(-c2n(Cc3ccc4ccccc4c3)cc[n+]2Cc2ccc3ccccc3c2)cc1
inactive: A549/ATCC NSCLC 12.5%
active: NCI-H23 lung -38.7% | NCI-H226 lung -9.03% | NCI-H322M lung 8.84% | HOP-62 NSCLC -44.8% | NCI-H460 lung -78.5% | HOP-92 NSCLC -69.6% | 786-0 renal -80.7% | COLO 205 colon -79.1%

COc1cccc(/C=N\NC(=O)c2ccncc2)c1O
inactive: NCI-H23 lung 58.5% | NCI-H226 lung 61.8% | NCI-H322M lung 19% | HOP-62 NSCLC 50.8% | NCI-H460 lung 15.9% | HOP-92 NSCLC 55.1% | A549/ATCC NSCLC 73.2% | 786-0 renal 35.5% | COLO 205 colon 50.1%

c1ccc2c(-c3nc4ccccc4[nH]3)cccc2c1
inactive: NCI-H23 lung 44.2% | NCI-H226 lung 79% | NCI-H322M lung 64.5% | HOP-62 NSCLC 43% | NCI-H460 lung 15.5% | HOP-92 NSCLC 53.3% | A549/ATCC NSCLC 38.6% | 786-0 renal 55.5% | COLO 205 colon 24.6%

Nc1nc2c(c(=O)[nH]1)C1(C(=O)Nc3ccccc31)c1c(nc(N)[nH]c1=O)N2
inactive: NCI-H23 lung 106% | NCI-H226 lung 91.5% | NCI-H322M lung 98.1% | HOP-62 NSCLC 101% | NCI-H460 lung 104% | HOP-92 NSCLC 96.2% | A549/ATCC NSCLC 112% | 786-0 renal 108% | COLO 205 colon 102%

O=C(CNC(=O)c1cccc2ccccc12)Nc1ccccc1Oc1cccc(O)c1
inactive: NCI-H23 lung 41.5% [5 µM] | NCI-H226 lung 58.6% [5 µM] | NCI-H322M lung 45.1% [5 µM] | HOP-62 NSCLC 19.2% [5 µM] | NCI-H460 lung 11.2% [5 µM] | HOP-92 NSCLC 72.9% [5 µM] | A549/ATCC NSCLC 21.8% [5 µM] | 786-0 renal 19.6% [5 µM] | COLO 205 colon 33.8% [5 µM]

Cc1nn(-c2ccccc2)cc1/C=C1\SC(N2CCCCC2)=NC1=O
inactive: NCI-H23 lung 104% | NCI-H226 lung 86.7% | NCI-H322M lung 100% | HOP-62 NSCLC 103% | NCI-H460 lung 95.2% | HOP-92 NSCLC 76.7% | A549/ATCC NSCLC 90.1% | 786-0 renal 83.6% | COLO 205 colon 66.9%

CCOc1cc(/C=C/C(=O)C(C(=O)/C=C/c2ccc(OC(=O)CNc3nnc(C)s3)c(OCC)c2)C(=O)CNc2nnc(C)s2)ccc1OC(=O)CNc1nnc(C)s1
active: NCI-H23 lung -2.16% | NCI-H226 lung -14.8% | NCI-H322M lung 6.22% | HOP-62 NSCLC 3.59% | NCI-H460 lung -46.8% | HOP-92 NSCLC -25.6% | A549/ATCC NSCLC 8.11% | 786-0 renal -73.7% | COLO 205 colon -55%

Cc1[nH]c(=O)[nH]c(=O)c1CCSSCCc1c(C)[nH]c(=O)[nH]c1=O
inactive: NCI-H23 lung 107% | NCI-H226 lung 102% | NCI-H322M lung 89.9% | HOP-62 NSCLC 97.2% | NCI-H460 lung 108% | HOP-92 NSCLC 116% | A549/ATCC NSCLC 103% | 786-0 renal 103% | COLO 205 colon 107%

COc1ccc(Oc2ccccc2NC(=O)CNC(=O)c2cccc3ccccc23)cc1
active: COLO 205 colon -20% [5 µM]
inactive: NCI-H23 lung 36.7% [5 µM] | NCI-H226 lung 61.4% [5 µM] | NCI-H322M lung 45.5% [5 µM] | HOP-62 NSCLC 31.5% [5 µM] | NCI-H460 lung 11.9% [5 µM] | HOP-92 NSCLC 52.1% [5 µM] | A549/ATCC NSCLC 20.8% [5 µM] | 786-0 renal 30.1% [5 µM]

COc1ccc2nc(-c3ccc(Cl)cc3)cc(-c3nnc(SCC(=O)Nc4ccc(C(C)=O)cc4)n3-c3ccccc3)c2c1
inactive: NCI-H23 lung 100% | NCI-H226 lung 99.1% | NCI-H322M lung 91.5% | HOP-62 NSCLC 100% | NCI-H460 lung 102% | HOP-92 NSCLC 111% | A549/ATCC NSCLC 93.2% | 786-0 renal 91.4% | COLO 205 colon 101%

FCc1ncc(-c2ccc(C(F)(F)F)cc2)c(NC2CCCCCC2)n1
active: NCI-H460 lung -28.9% [100 µM] | HOP-92 NSCLC -31.7% [100 µM] | A549/ATCC NSCLC 7.62% [100 µM] | 786-0 renal -13.7% [100 µM] | COLO 205 colon -21% [100 µM]
inactive: NCI-H23 lung 10.9% [100 µM] | NCI-H226 lung 34.4% [100 µM] | NCI-H322M lung 36.3% [100 µM] | HOP-62 NSCLC 31.2% [100 µM]

O=C1NC(=O)/C(=C/c2ccc(Cl)cc2Cl)N1
inactive: NCI-H23 lung 91.2% | NCI-H226 lung 99.4% | NCI-H322M lung 104% | HOP-62 NSCLC 99.1% | NCI-H460 lung 109% | HOP-92 NSCLC 81.2% | A549/ATCC NSCLC 101% | 786-0 renal 109% | COLO 205 colon 100%

CCOC(=O)CNC(=O)C1(NC(=O)CNC(=O)OCc2ccccc2)CCCC1
inactive: NCI-H23 lung 105% | NCI-H226 lung 115% | NCI-H322M lung 109% | HOP-62 NSCLC 112% | NCI-H460 lung 112% | HOP-92 NSCLC 96.2% | A549/ATCC NSCLC 89.8% | 786-0 renal 94.9% | COLO 205 colon 120%

O=C(CN1CCN(c2ccc(Cl)cc2)CC1)N1CCN(c2nnc(-c3ccccc3)c(-c3ccccc3)n2)CC1
active: A549/ATCC NSCLC -6.5%
inactive: NCI-H23 lung 34.9% | NCI-H226 lung 43.7% | NCI-H322M lung 80.7% | HOP-62 NSCLC 58.1% | NCI-H460 lung 30.7% | HOP-92 NSCLC 39.1% | 786-0 renal 35.9% | COLO 205 colon 33%

COC(=O)c1cc2oc(/C=N\NC(=O)c3cc4oc(C)c(C)c4[nH]3)cc2[nH]1
inactive: NCI-H23 lung 104% | NCI-H226 lung 117% | NCI-H322M lung 106% | HOP-62 NSCLC 110% | NCI-H460 lung 111% | A549/ATCC NSCLC 112% | 786-0 renal 107% | COLO 205 colon 94%
active: HOP-92 NSCLC -34.1%

COc1cc(C(=O)/C=C/c2cccc(Nc3ccnc4cc(Cl)ccc34)c2)cc(OC)c1OC
inactive: NCI-H23 lung 11.1% | HOP-92 NSCLC 16.3%
active: NCI-H226 lung -18.7% | NCI-H322M lung 8.86% | HOP-62 NSCLC -76.8% | NCI-H460 lung 4% | A549/ATCC NSCLC -38.7% | 786-0 renal -74.1% | COLO 205 colon -36.1%

C/C(=C\CCc1ccoc1)CC/C=C(\C)CCCN1CCOCC1
inactive: NCI-H23 lung 46.2% | NCI-H226 lung 70.6% | NCI-H322M lung 84.5% | HOP-62 NSCLC 69.1% | NCI-H460 lung 54.3% | HOP-92 NSCLC 57.4% | A549/ATCC NSCLC 63.6% | 786-0 renal 69.4% | COLO 205 colon 40.9%
